# Compound activity (PubChem BioAssay)
# Most compounds without a hit are left out; they make up all but 3.3% or so of the library.
# PI5P4Ka inh – PI5P4K alpha (human) kinase inhibition. PI5P4Kalpha enzyme, ADP-Glo luminescence, 60 min; active compounds read low. max response, %. 330,000 compounds, 1.2% hits; active = max response of -50% or lower; inconclusive = between -30% and -50%; inactive = -30% or higher; also: value at the top dose of about 77 µM; % is scaled to controls: 0 for no effect and ±100 for the full control effect
#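 ADP-Glo luminescence end-point read after a 60 min room-temperature kinase reaction of PI5P4Kalpha plus substrate, initiated with ATP at 5 microM final. Buffer: 0.038 M HEPES pH 7.4, EGTA, 0.1% CHAPS, 5% DMSO.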
# DRD3 antagonist – D3 dopamine receptor (human) antagonism. P35462. 360,000 compounds, 2.5% hits. AID 652054. D3R cells, DiscoveRx beta-arrestin luminescence, antagonist mode; active compounds read low. max response, negative = inhibition, %; in the data active = max response below about -50%; inconclusive = no clear call, values can overlap the other calls; also: % is scaled to controls: 0 for no effect and ±100 for the full control effect
# Target sequence (P35462 whole entry, looked up): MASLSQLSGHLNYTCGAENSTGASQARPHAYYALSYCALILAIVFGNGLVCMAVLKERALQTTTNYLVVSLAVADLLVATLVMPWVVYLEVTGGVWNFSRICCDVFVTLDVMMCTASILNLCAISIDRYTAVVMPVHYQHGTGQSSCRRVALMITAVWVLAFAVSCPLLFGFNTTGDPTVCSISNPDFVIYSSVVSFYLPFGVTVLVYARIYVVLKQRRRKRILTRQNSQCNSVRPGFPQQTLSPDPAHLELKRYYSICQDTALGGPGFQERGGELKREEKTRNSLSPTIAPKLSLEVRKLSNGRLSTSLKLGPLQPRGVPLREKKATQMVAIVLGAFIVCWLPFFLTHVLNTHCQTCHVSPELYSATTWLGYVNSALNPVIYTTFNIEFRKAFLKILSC
#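 Cells plated overnight at 1500 cells/well, then exposed to library compounds with dopamine controls for 90 minutes at 37 degrees C. DiscoveRx reagent added for 30–60 minutes at room temperature; luminescence read, quantitative HTS format.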
# PI4K2A block – inhibitors of human PI4K2A | purified PI4K2A, ADP-Glo luminescence, 1 h; active compounds read low | activity change, negative = inhibition, % at 76.9 µM | 420,000 compounds, 0.13% hits | AID 1346378; in the data active = activity change below about -50%; inconclusive = mostly about -30% to -49%;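 also: -100% = wells without enzyme as full effect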
#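 In this quantitative HTS, ADP production by PI4K2A was quantified luminescently after 1 h at ambient temperature; 100 microM adenosine served as plate-quality control.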
# D3 ag – agonists of human D3 dopamine receptor | P35462 | D3R DiscoveRx beta-arrestin cells, luminescence, 90 min | max activation, % | 410,000 compounds, 0.58% hits | AID 652048; in the data active = max activation above about 30%; also: 0% is about no effect
#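 Agonist mode: compounds and dopamine controls were applied to plated cells for 90 min at 37 degrees C after an overnight attachment at 1500 cells/well. Luminescent read-out followed 30 - 60 minutes at room temperature with DiscoveRx detection reagent.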
# LDHA inh – blocks human lactate dehydrogenase A; purified LDHA, NADH/diaphorase-resazurin fluorescence; active compounds read low; activity change, % (values are at about 110 or 230 µM); 480,000 compounds, 0.15% hits; AID 1347041; in the data active = activity change below about -30%; inconclusive = mostly about -25% to -30%;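 also: plate controls were DMSO wells for no effect and wells without enzyme for full effect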
#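 LDH5 2 nM; NADH 0.06 mM, pyruvate 0.2 mM; 200 mM Tris pH 7.4, EDTA, Tween-20; 5 min RT. Detection: diaphorase 0.133 mg/mL + resazurin 37 µM, fluorescence ex540/em590 at 0 and 20 min; normalized to enzyme-free and DMSO wells.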
# The depositor's hits bear a star; u = inconclusive; x = not tested or not shown; ! = a repeat was not active.
SMILES,PI5P4Ka inh,DRD3 antagonist,PI4K2A block,D3 ag,LDHA inh
CCNC(=O)CSc1ccccc1C(=O)OCC(=O)C(C)(C)C,x,x,x,x,9.6
COCCn1nnnc1C(c1ccc(C)cc1)N1CCN(Cc2ccc3c(c2)OCO3)CC1 (configuration not stated),-14.4,-10.1,3.6,-8.2,-7.6
O=c1c(Br)c(N2CCCC2)cnn1-c1ccccc1,8.8,14.7,3.2,0.4,-2.6
Cc1nn(-c2ccccc2)c(=S)n1-c1ccccc1,3.4,20.7,-9.6,-4.0,-3.3
CN1CC[C@H](CN2c3ccccc3Sc3ccccc32)C1,x,x,x,x,3.3
CC(NC(=O)Nc1ccc(F)c(Cl)c1)c1ccc(Cl)s1 (configuration not stated),x,x,x,x,0.3
O=C(CCN1CCN(c2cnccn2)CC1)Nc1ccc(F)c(F)c1,x,x,x,x,1.5
COc1ccccc1C(NC(=O)c1nc(-c2ccco2)sc1C)c1nccn1C (configuration not stated),x,x,x,x,5.0
CCOC(=O)COc1ccc2ccccc2c1/C=C/[N+](=O)[O-],3.5,-52.0*,17.0,-7.1,13.6
Clc1ccc2c(Cl)cc[n+](CCC3CCCCC3)c2c1,x,x,x,x,-36.1*
Cc1ccc(C)n1-c1ccc(C(=O)NCc2ccncc2)cc1,-6.8,-15.7,-6.4,-7.8,-1.6
COc1ccc(COCC(O)CN2CCc3ccccc3C2)cc1OC (configuration not stated),-2.8,-60.6*,6.1,-35.9,-5.5
Cc1cccc(C)c1NC(=O)N1CCC(n2c(=O)[nH]c3ccccc32)CC1,-1.8,30.4,2.5,-1.5,-9.8
Clc1ccc(OCCCNCc2ccccc2)c2ccccc12,5.5,-29.2,0.6,-22.4,-2.5
O=c1c2cc(F)ccc2sn1-c1ccccc1Cl,-84.0*,-17.7,-4.5,-8.7,-42.9*
O=c1sc2ccccc2c(=O)n1Cc1ccccc1F,5.8,-8.8,6.6,-4.1,-1.3
CCCCC(NC(=O)Cc1ccccc1)C(=O)O (configuration not stated),x,x,x,x,0.0
Cc1cccc(NC(=O)c2cccc3ncccc23)n1,x,x,x,x,10.1
Clc1ccc2c(N/N=C/c3cccc(Br)c3)ccnc2c1,-69.4*,-5.0,-1.6,-8.7,-7.1
Cc1ccc(C(=O)Oc2ccc(Cl)c3cccnc23)cc1[N+](=O)[O-],16.8,-126.1*,-20.3,-29.3,14.1
COc1ccc(-c2cc([N+](=O)[O-])ccc2OCC(=O)N(C)CC(=O)Nc2ccc(C)cc2)cc1,3.9,u,-0.3,-8.2,-11.3
Cc1ccc(NC(=O)CCN2CCN(C/C=C/c3ccccc3)CC2)cc1C,14.1,-6.9,2.4,-8.8,1.7
CC1=C(/C=C/C(C)=C/C=C/C(C)=C/C(=O)Nc2ccc(O)cc2)C(C)(C)CCC1,2.9,23.2,2.7,69.1*!,-3.2
O=C(Nc1ccc2nc(N3CCN(c4cccc(Cl)c4)CC3)cc(C(=O)O)c2c1)c1ccccc1,x,x,x,x,4.8
Cc1ccc(CN2CCC(C)(Oc3ccc(Cl)cc3)C2)cc1 (configuration not stated),14.7,-94.7*,6.0,-15.3,-0.1
SMILES,PI5P4Ka inh,DRD3 antagonist,PI4K2A block,D3 ag,LDHA inh
C=CCn1c(-c2cccc(OCC)c2)n[nH]c1=S,6.5,2.2,0.8,9.3,-0.4
COc1cccc(C(C)(O)c2nc(/C=C/c3ccccc3)cs2)c1 (configuration not stated),5.3,-60.6*,-2.6,-13.5,-3.9
CC1CCCCN1CC(=O)Nc1ccc2c(c1)OC(F)(F)O2 (configuration not stated),22.3,6.5,7.3,-4.1,-5.5
Cc1nnc(SCC(=O)N2CCC(Cc3ccccc3)CC2)n(N)c1=O,8.4,-98.5*,1.0,-25.5,2.5
CCCCn1c(N2CCNCC2)nc2c1c(=O)[nH]c(=O)n2C,x,x,x,x,-8.4
C#CCN(C)CC/C=C1\c2ccccc2CSc2ccccc21,4.1,-71.4*,-13.0,-20.5,-0.8
COCCCNC(=O)/C=C/C(=O)O,x,x,x,x,-4.8
COc1ccc(-c2nc(-c3ccc(NC(=O)c4ccncc4)cc3)no2)cc1OC,-12.9,70.1,-2.6,49.7*,0.8
Cc1[nH]c(C)c(S(=O)(=O)Nc2cccc(Cl)c2C)c1C(=O)N1CCCCC1,-7.4,-51.2*,-2.1,-4.6,-2.7
COc1ccccc1C(O)c1ncc(-c2cccc3ccccc23)[nH]1 (configuration not stated),1.1,-56.7*,-3.0,-16.8,-8.2
COc1ccc(-c2noc(CCCC(=O)Nc3ccc(S(=O)(=O)N4CCCCCC4)cc3)n2)cc1,x,x,x,x,9.4
O=c1n(Cc2ccc([N+](=O)[O-])cc2)c2ccccc2c2nc(-c3ccccc3)nn12,x,x,-8.2,52.5*,-0.5
CC(C)c1ccccc1NC(=S)NCCCNC(C)(C)C,x,x,x,x,6.1
C=CCn1c(SCC(=O)NC(=O)NCc2ccco2)nc2sc(CC)cc2c1=O,-50.2*,4.6,-12.8,2.1,-7.8
O=Nc1c(O)n(Cc2ccc(Cl)cc2Cl)c2ccccc12,4.3,-92.3*,-0.3,1.3,6.7
CCCCCNC(=O)c1cc(-c2ccc(OC)cc2)nc2ccccc12,x,x,x,x,-4.2
O=C(CSc1ccc2c(c1)OCCO2)Nc1ccc(Br)cc1,0.3,-62.9*,0.5,7.1,1.3
CCOC(=O)c1c(NC(=O)CC2Nc3cc(C)c(C)cc3NC2=O)sc(C)c1C (configuration not stated),x,-56.6*,-3.8,-6.4,-9.4
COc1ccc(-c2nnc(SCc3c(F)cccc3F)n2N)cc1,x,x,-5.4,x,x
COCCNC(=O)C1CCCN(C(=O)c2ccc3ccccc3n2)CC1 (configuration not stated),-0.5,0.0,-7.8,53.8*,-6.6
COc1ccc(/C=C/CN2CCC(C(=O)NC(c3ccc(F)cc3)c3ccc4ccccc4n3)CC2)cc1 (configuration not stated),6.2,-75.6*,1.8,-12.6,-5.2
Oc1ccc(Oc2ccc3c(C(F)(F)F)cc(C(F)(F)F)nc3n2)cc1,x,85.3,8.3,44.0*,5.6
Cc1ccc(CNC(=O)C2CCC(=O)N2CCc2ccccc2)cc1 (configuration not stated),x,-57.0*,-1.6,17.5,-2.6
Cc1ccc(N=Nc2ccc(O)c3ncccc23)cc1C,7.2,-69.5*,6.1,-8.5,5.8
CCCCc1cc(=O)oc2cc(OC(C)C(=O)NCc3ccncc3)c(Cl)cc12 (configuration not stated),x,x,x,x,-2.1
O=C(c1ccc(F)cc1)N1C2CCC1CC(O)(c1ccc(F)cc1)C2 (configuration not stated),1.0,-54.2*,-4.8,-10.2,-0.1
CCCCn1c(CCC(=O)O)nc2c1c(=O)[nH]c(=O)n2CCCC,x,x,x,x,-2.4
